These results are taken from PubChem BioAssay (EPA / NIEHS).

Assay [1] concerns the target Aryl hydrocarbon receptor (Homo sapiens) (UniProt P35869). Description: ATG_Ahr_CIS: Attagene CIS-FACTORIAL HepG2 Assay for human Aryl Hydrocarbon Receptor (Ahr) (AID 2282930). The settings on record: HepG2 AhR cis-factorial reporter transcription; actives raise or lower the signal. The gist of the method:
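Reporter mRNA levels, quantified by RT-PCR and fluorescent capillary electrophoresis, reflect endogenous AhR transcriptional activity in HepG2 cells carrying transfected cis-promoter reporter constructs. Readout at 24 h post-dose; gain or loss fitted against DMSO baseline.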

Assay [2] is described as follows: ATG_GRE_CIS: Attagene CIS-FACTORIAL HepG2 Assay for human Glucocorticoid Response Elements (GRE) (AID 2282947). The settings on record: HepG2 GRE cis-reporter, Attagene multiplex mRNA; actives raise or lower the signal. The essentials: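 Reporter transcripts read by RT-PCR with capillary electrophoresis fluorescence after a 24 h chemical exposure of HepG2 cells transiently transfected with multiple cis-element reporter units. Gain or loss fitted against DMSO.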

The target in assay [3] is Hypoxia-inducible factor 1-alpha (Homo sapiens) (UniProt Q16665). The experiment in a line: ATG_HIF1a_CIS: Attagene CIS-FACTORIAL HepG2 Assay for human Hypoxia Inducible Factor 1 (HIF1A) (AID 2282951). Conditions: HepG2 Attagene cis-factorial HIF1a reporter transcription; actives raise or lower the signal. The essentials:
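HepG2 cells transiently transfected with multiplexed cis-promoter reporter units; reporter mRNA read 24 h after dosing by RT-PCR, 6-FAM primer-extension labelling, HpaI digestion and capillary electrophoresis. Bidirectional fit versus DMSO baseline.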

For assay [4], the target named is Transcription factor Sp1 (Homo sapiens) (UniProt P08047). The experiment in a line: ATG_Sp1_CIS: Attagene CIS-FACTORIAL HepG2 Assay for human Specificity Protein 1 (Sp1) (AID 2282961). The settings on record: HepG2 Sp1 cis-reporter transcription, actives raise or lower the signal. The essentials: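 HepG2 cells transiently transfected with multiple reporter transcription units driven by cis-regulatory elements; Sp1-responsive reporter mRNA measured 24 h after dosing by RT-PCR and capillary electrophoresis fluorescence, fitted bidirectionally against DMSO baseline.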

In assay [5] the target is Signal transducer and activator of transcription 3 (Homo sapiens) (UniProt P40763). Description: ATG_STAT3_CIS: Attagene CIS-FACTORIAL HepG2 Assay for human Signal Transducer and Activator of Transcription 3 (STAT3) (AID 2282963). Conditions: HepG2, Attagene cis-factorial STAT3 reporter transcription; actives raise or lower the signal. The essentials:
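Readout is reporter transcript quantified by RT-PCR and capillary electrophoresis, with 6-FAM primer extension and HpaI digestion. Total RNA is taken 24 h after dosing transiently transfected HepG2 carrying cis-regulated reporter units. Bidirectional fit against DMSO.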

Assay [6] is described as follows: ATG_TCF_b_cat_CIS: Attagene CIS-FACTORIAL HepG2 Assay for human T-Cell-Factor with beta-catenin (TCF/b-cat) (AID 2282965). The settings on record: HepG2 TCF/beta-catenin cis-reporter transcription, actives raise or lower the signal. The gist of the method:
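Endogenous TCF/LEF activity read as reporter transcript level via RT-PCR and capillary electrophoresis fluorescence in transfected HepG2, 24 h exposure; gain or loss of signal fitted against DMSO controls.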

A short description of assay [7]: ATG_TAL_CIS: Attagene CIS-FACTORIAL HepG2 Assay for human TAL Basal Promoter (AID 2282966).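 Note: background control endpoint measuring basal TAL promoter reporter mRNA not a specific factor.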 The settings on record: HepG2 Attagene cis-factorial TAL promoter reporter; actives raise or lower the signal. The essentials: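 Endogenous transcription-factor activity is sensed in HepG2 cells through transfected cis-promoter reporter constructs. After 24 h dosing, reporter transcripts are quantified by RT-PCR and capillary electrophoresis. Gain or loss of signal is fitted relative to DMSO.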

Assay [8] is described as follows: ATG_TGFb_CIS: Attagene CIS-FACTORIAL HepG2 Assay for human Transforming Growth Factor (TGF) (AID 2282967). Conditions: HepG2 Attagene CIS TGFb reporter, mRNA transcription; actives raise or lower the signal. The gist of the method: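 HepG2 cells transiently transfected with cis-promoter-driven multiplexed reporter units; 24 h compound exposure. Reporter mRNA measured by RT-PCR, 6-FAM labeling, HpaI digestion and capillary electrophoresis; bidirectional fit versus DMSO baseline.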

Assay [9] is described as follows: ATG_VDRE_CIS: Attagene CIS-FACTORIAL HepG2 Assay for human Vitamin D Receptor Element (VDRE) (AID 2282968). Conditions: HepG2 VDRE cis-reporter transcription, actives raise or lower the signal. The essentials:
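Readout is VDRE-driven reporter mRNA reflecting endogenous factor activity in human HepG2 cells, sampled 24 h post-dose. Quantification used labelled RT-PCR products separated by capillary electrophoresis; bidirectional analysis relative to DMSO.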

Assay [10] concerns the target X-box-binding protein 1 (Homo sapiens) (UniProt P17861). Description: ATG_Xbp1_CIS: Attagene CIS-FACTORIAL HepG2 Assay for human X-box Binding Protein 1 (XBP1) (AID 2282972). The settings on record: HepG2 XBP1 cis-element reporter, Attagene multiplex; actives raise or lower the signal. The gist of the method: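 Read-out: fluorescent reporter mRNA fragments resolved by capillary electrophoresis after RT-PCR. Human HepG2 liver cells carried transfected cis-promoter reporter units and were exposed to chemicals for 24 hours. Gain or loss of signal fitted relative to DMSO baseline.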

Assay [11] in a line: ATG_M_32_TRANS: Attagene TRANS-FACTORIAL HepG2 Assay for M32 Transcription Factor (Internal Marker) (AID 2282984; active = hit-call score of the fitted dose curve at least 0.9, where 1 is the maximum). The settings on record: HepG2 Attagene TRANS M32 internal marker reporter. The gist of the method:
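Internal background reporter in transfected HepG2: after 24 h chemical exposure, RNA reverse-transcribed, reporter cDNA amplified, fluorescently labelled and HpaI-cut, then sized by capillary electrophoresis. Gain of signal fitted against DMSO control.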

The target of assay [12] is Transcriptional activator Myb (Homo sapiens) (UniProt P10242). The experiment in a line: ATG_Myb_CIS: Attagene CIS-FACTORIAL HepG2 Assay for human Myeloblastosis (Myb) Proto-Oncogene Transcription Factor (AID 2282986). Conditions: HepG2 Attagene CIS-FACTORIAL Myb reporter transcription; actives raise or lower the signal. The gist of the method: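 HepG2 cells were transiently transfected with cis-regulated multiple reporter transcription units reflecting endogenous Myb activity, then exposed to compound for 24 hours. Reporter mRNA was measured by RT-PCR with capillary electrophoresis; bidirectional fitting versus DMSO baseline.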

The target of assay [13] is Myc proto-oncogene protein (Homo sapiens) (UniProt P01106). Description: ATG_Myc_CIS: Attagene CIS-FACTORIAL HepG2 Assay for human Myelocytomatosis (Myc) Proto-Oncogene Transcription Factor (AID 2282990). Conditions: HepG2, Attagene cis-reporter transcription factor activity; actives raise or lower the signal. The gist of the method:
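After 24 h chemical treatment of HepG2 cells carrying multiplexed cis-regulated reporter constructs, reporter transcripts quantified by RT-PCR and capillary electrophoresis of fluorescent fragments. Gain or loss fitted against DMSO baseline.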

Assay [14] can be described thus: ATG_NRF2_ARE_CIS: Attagene CIS-FACTORIAL HepG2 Assay for human Nuclear Factor Erythroid 2 Related Factor 2 (NFR2) response to Antioxidant Response Elements (ARE) (AID 2282992). The settings on record: HepG2 Attagene ARE/NRF2 reporter, transcription factor activity; actives raise or lower the signal. The essentials:
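Readout: reporter mRNA quantified by RT-PCR plus FAM-labelled primer extension, HpaI digestion and capillary electrophoresis, 24 h after dosing transfected HepG2 cells. Gain or loss of signal is fitted bidirectionally against DMSO baseline.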

Assay [15] in a line: ATG_Oct_MLP_CIS: Attagene CIS-FACTORIAL HepG2 Assay for human Octamer-Binding Transcription Factor (Oct) (AID 2282993). Conditions: HepG2 Attagene cis-factorial Oct reporter, mRNA; actives raise or lower the signal. The essentials: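 HepG2 cells transiently transfected with cis-promoter-driven multiplexed reporter transcription units, dosed for 24 h. Reporter mRNA quantified by RT-PCR, fluorescent labelling, HpaI digestion and capillary electrophoresis; bidirectional fits versus DMSO baseline.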

Assay [16] deals with Cellular tumor antigen p53 (Homo sapiens) (UniProt P04637). Description: ATG_p53_CIS: Attagene CIS-FACTORIAL HepG2 Assay for human p53 Transcription Factor (AID 2282994). The settings on record: HepG2 p53 cis-element reporter, Attagene mRNA; actives raise or lower the signal. The gist of the method:
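Read-out: reporter mRNA by RT-PCR plus capillary electrophoresis with fluorescence detection. Human HepG2 liver cells carried transfected multi-reporter cis-element constructs, dosed 24 h. Gain or loss of signal fitted bidirectionally against DMSO control.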

Assay [17] has as its target Peroxisome proliferator-activated receptor gamma (Homo sapiens) (UniProt P37231). The experiment in a line: ATG_PPARg_TRANS: Attagene TRANS-FACTORIAL HepG2 Assay for human Peroxisome Proliferator-activated Receptor-gamma (PPARg) (AID 2283007; active = hit-call score of the fitted dose curve at least 0.9, where 1 is the maximum). The essentials: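 HepG2 cells transiently transfected with multiplexed GAL4-UAS reporter units and exogenous chimeric NR-Gal4 proteins; reporter mRNA quantified after 24 h compound exposure by RT-PCR, fluorescent labelling, HpaI digestion and capillary electrophoresis; gain-of-signal fitted versus DMSO baseline.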

Assay [18] deals with Cellular tumor antigen p53 (Homo sapiens) (UniProt P04637). Description: TOX21_p53_BLA_p4_ratio: Tox21 HCT-116 p53 Agonism Beta-lactamase Assay, Ratio, Phase 4 (AID 2283601; active = hit-call score of the fitted dose curve at least 0.9, where 1 is the maximum). The essentials: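 Signal is the blue/green (460nm/530nm) ratio of cleaved versus uncleaved CCF4-AM substrate, read after 2 h substrate loading. Cells were HCT116 carrying the p53-responsive beta-lactamase reporter, dosed 16 h at 37C, 5% CO2; CellTiter-Glo measured in parallel.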

The nature of assay [19]: ATG_TA_CIS: Attagene CIS-FACTORIAL HepG2 Assay for human TA Basal Promoter (AID 2282964). The settings on record: HepG2 Attagene CIS-factorial TA basal promoter reporter; actives raise or lower the signal. The gist of the method:
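HepG2 cells transiently transfected with multiplexed cis-promoter reporter units, dosed 24 h. Reporter mRNA measured by RT-PCR, 6-FAM labelling, HpaI digestion and capillary electrophoresis; bidirectional fit versus DMSO baseline, serving as background control.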

The nature of assay [20]: ATG_NFI_CIS: Attagene CIS-FACTORIAL HepG2 Assay for human Nuclear Factor I (NFI) (AID 2282989). The settings on record: HepG2 cis-regulatory reporter, NFI response element transcription; actives raise or lower the signal. The gist of the method:
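HepG2 cells transiently transfected with cis-element-driven multiplexed reporter transcription units, dosed for 24 h. Reporter mRNA quantified by RT-PCR, fluorescent labelling, HpaI digestion and capillary electrophoresis; bidirectional fit versus DMSO baseline.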

Results filed as inconclusive are left out. A structure can be active in one record and inactive in another. Calls of active or inactive are those of the source. Rule for the calls, unless noted: active = hit-call score of the fitted dose curve at least 0.9, where 1 is the maximum; inactive = score below 0.9.

Sequence of X-box-binding protein 1 (Homo sapiens) (P17861 whole entry, looked up, the tested form may be a part): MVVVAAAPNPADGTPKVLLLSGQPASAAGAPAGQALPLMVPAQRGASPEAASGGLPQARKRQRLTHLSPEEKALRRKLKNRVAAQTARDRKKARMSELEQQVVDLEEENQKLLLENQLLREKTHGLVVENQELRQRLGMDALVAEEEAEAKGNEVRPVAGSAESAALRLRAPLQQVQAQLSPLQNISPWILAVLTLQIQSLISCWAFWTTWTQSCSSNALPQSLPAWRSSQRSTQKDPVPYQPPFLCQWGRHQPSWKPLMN
Sequence of Transcriptional activator Myb (Homo sapiens) (P10242 whole entry, looked up): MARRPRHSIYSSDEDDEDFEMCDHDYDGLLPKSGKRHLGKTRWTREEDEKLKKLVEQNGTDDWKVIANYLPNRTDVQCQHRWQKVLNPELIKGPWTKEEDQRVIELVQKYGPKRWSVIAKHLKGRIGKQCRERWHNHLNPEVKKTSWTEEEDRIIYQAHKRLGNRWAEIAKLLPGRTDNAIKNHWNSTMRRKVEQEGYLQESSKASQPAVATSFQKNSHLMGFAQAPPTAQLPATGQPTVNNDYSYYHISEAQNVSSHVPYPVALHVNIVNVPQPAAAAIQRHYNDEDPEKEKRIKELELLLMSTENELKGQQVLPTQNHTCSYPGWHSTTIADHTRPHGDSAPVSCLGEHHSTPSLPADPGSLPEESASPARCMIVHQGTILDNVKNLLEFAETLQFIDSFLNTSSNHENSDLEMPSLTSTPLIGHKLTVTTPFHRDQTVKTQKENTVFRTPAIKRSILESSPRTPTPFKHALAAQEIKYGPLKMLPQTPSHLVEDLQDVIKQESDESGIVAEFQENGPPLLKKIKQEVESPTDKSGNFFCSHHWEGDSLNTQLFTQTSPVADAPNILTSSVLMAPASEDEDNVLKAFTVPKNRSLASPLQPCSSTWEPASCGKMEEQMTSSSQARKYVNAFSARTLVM
Sequence of Peroxisome proliferator-activated receptor gamma (Homo sapiens) (P37231 whole entry, looked up, the tested form may be a part): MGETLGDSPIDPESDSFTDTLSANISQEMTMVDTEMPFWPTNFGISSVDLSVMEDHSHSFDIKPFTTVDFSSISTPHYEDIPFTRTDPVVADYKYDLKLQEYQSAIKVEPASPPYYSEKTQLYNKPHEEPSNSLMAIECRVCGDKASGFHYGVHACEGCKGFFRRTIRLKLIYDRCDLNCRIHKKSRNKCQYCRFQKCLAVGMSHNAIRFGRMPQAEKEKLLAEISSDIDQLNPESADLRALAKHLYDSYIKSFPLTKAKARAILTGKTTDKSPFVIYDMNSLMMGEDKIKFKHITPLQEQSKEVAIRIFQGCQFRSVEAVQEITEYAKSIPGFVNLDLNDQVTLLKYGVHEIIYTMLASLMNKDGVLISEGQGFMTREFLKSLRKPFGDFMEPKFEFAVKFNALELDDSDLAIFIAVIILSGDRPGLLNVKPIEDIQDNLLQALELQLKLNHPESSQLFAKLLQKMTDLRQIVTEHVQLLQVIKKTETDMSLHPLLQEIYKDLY
Sequence of Signal transducer and activator of transcription 3 (Homo sapiens) (P40763 whole entry, looked up): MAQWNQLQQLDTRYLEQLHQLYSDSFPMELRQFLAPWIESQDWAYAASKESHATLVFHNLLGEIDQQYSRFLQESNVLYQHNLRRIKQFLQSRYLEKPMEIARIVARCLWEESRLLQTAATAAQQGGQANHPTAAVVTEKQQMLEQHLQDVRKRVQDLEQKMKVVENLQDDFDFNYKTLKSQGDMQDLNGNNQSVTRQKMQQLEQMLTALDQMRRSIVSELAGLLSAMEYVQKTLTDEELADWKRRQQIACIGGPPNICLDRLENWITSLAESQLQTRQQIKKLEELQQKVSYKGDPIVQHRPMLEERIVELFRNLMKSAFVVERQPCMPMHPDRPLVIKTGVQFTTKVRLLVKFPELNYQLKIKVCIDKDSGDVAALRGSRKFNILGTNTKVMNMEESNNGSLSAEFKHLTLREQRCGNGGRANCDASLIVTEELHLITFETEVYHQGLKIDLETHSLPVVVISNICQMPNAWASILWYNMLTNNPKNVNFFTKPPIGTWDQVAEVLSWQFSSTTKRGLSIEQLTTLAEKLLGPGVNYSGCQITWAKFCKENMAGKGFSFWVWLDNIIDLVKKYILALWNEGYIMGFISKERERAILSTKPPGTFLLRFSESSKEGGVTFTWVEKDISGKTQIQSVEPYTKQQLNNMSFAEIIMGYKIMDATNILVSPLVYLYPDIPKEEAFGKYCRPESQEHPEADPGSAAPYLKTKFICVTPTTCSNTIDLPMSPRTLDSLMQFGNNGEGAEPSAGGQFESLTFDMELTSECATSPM
Sequence of Cellular tumor antigen p53 (Homo sapiens) (P04637 whole entry, looked up): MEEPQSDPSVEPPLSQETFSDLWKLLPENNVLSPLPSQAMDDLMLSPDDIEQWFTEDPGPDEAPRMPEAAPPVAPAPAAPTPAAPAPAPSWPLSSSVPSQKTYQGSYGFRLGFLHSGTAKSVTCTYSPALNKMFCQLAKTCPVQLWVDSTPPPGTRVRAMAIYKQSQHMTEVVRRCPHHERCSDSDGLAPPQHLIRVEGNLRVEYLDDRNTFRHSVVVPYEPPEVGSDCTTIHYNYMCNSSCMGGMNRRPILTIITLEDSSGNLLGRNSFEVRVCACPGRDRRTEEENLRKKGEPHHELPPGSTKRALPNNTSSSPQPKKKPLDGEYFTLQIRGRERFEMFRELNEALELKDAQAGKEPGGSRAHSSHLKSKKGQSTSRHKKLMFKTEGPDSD
Sequence of Myc proto-oncogene protein (Homo sapiens) (P01106 whole entry, looked up, the tested form may be a part): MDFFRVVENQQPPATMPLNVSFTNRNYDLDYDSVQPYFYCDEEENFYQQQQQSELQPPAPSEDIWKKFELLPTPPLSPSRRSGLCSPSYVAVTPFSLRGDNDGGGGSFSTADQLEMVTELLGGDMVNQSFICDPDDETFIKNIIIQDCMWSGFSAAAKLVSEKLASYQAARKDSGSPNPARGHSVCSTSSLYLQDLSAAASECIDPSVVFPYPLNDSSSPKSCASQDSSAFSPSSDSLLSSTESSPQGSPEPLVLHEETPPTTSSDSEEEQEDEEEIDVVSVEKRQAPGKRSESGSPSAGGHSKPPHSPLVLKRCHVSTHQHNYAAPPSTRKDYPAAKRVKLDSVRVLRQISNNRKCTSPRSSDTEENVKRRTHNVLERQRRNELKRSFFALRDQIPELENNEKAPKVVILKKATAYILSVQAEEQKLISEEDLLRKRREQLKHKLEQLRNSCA
Sequence of Aryl hydrocarbon receptor (Homo sapiens) (P35869 whole entry, looked up): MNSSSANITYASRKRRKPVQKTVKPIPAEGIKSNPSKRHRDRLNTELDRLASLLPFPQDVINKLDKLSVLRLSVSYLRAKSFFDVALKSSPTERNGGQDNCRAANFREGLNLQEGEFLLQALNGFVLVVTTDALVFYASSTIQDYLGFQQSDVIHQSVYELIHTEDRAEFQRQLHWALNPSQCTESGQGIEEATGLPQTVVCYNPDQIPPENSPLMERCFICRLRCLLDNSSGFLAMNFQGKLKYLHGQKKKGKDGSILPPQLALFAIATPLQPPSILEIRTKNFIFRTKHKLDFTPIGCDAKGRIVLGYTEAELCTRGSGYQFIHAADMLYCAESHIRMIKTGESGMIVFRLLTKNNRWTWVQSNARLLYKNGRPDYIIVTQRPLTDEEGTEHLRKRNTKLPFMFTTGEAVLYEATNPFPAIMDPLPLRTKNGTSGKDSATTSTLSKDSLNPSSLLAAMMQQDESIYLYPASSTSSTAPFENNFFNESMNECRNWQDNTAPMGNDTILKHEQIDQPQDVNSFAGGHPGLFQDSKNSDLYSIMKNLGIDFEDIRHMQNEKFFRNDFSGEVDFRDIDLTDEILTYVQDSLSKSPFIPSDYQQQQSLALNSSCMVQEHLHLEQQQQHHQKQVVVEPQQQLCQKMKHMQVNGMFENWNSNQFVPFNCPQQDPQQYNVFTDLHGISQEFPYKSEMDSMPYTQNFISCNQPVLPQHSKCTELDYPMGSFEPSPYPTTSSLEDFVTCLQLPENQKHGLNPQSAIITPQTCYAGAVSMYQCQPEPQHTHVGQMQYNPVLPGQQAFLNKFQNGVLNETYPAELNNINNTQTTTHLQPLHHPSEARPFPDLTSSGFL
Sequence of Hypoxia-inducible factor 1-alpha (Homo sapiens) (Q16665 whole entry, looked up): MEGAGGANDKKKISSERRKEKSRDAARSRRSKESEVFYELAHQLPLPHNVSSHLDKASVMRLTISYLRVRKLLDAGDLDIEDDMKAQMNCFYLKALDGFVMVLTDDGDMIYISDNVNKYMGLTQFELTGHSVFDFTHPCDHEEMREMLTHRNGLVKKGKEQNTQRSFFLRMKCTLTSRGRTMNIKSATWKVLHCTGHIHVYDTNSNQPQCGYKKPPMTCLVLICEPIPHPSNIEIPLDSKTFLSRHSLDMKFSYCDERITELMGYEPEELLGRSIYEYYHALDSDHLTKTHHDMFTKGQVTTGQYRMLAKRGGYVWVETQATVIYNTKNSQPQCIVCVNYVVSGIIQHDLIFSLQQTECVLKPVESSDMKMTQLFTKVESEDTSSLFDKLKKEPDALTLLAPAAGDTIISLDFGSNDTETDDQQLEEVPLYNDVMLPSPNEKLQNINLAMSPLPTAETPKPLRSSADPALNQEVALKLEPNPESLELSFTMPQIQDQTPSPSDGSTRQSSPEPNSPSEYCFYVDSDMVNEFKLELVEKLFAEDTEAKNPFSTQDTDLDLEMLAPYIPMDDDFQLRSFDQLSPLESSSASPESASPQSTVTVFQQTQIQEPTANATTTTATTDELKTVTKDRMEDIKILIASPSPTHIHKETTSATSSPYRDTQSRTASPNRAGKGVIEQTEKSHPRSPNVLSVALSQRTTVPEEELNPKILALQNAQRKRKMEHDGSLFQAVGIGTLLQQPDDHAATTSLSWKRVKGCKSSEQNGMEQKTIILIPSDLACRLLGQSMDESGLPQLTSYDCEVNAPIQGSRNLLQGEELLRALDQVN

With `CC(C)(c1cc(Cl)c(O)c(Cl)c1)c1cc(Cl)c(O)c(Cl)c1`, the molecule was classed as inactive in [1], in assay [2], in [3], in [4], in [5] and in [7]. Also, the result in [8], in assay [10], in assay [11], in [13], in assay [14] and in assay [15] was inactive. Moreover, in assay [18], the result was inactive. For the same molecule, the AC50 – broadly, the concentration at which the activity in the assay is half-maximal – in [6] was 33.4 µM (active); in assay [9], 27.2 µM (active); in assay [12], 47.8 µM (active); in assay [16], 52.1 µM (active); in assay [17], 3.75 µM (active); in assay [18], 19.7 µM (active).

With `O=C=Nc1ccccc1`, the AC50 in assay [1] is 9.05 µM (active). For the same molecule, the molecule was classed as inactive in assay [3], in [5], in assay [19], in [6], in assay [7] and in assay [8]. Besides, the outcome in assay [9], in [10], in assay [12], in [20], in assay [13] and in assay [14] was inactive. Besides, the outcome in assay [15] and in [17] was inactive.

As for `CN(N=O)c1ccccc1`, the molecule was called inactive in [1], in assay [2], in assay [3], in assay [4], in assay [19] and in assay [6]. Further, the call in assay [7], in [8], in assay [9], in assay [10], in assay [11] and in [12] was inactive. In addition, the result in [20], in [13], in assay [14], in assay [15] and in assay [17] was inactive.

Turning to `CC(C)C#N`, the outcome in [1], in [2], in assay [3], in assay [5], in assay [6] and in assay [7] was inactive. Also, the outcome in [8], in assay [10], in assay [11], in [12], in assay [20] and in [13] was inactive. In addition, the molecule was called inactive in [14], in assay [15] and in assay [17].

As for `C=CCN(CC=C)C(=O)C(Cl)Cl`, the call in assay [1], in assay [2], in assay [3], in [6], in assay [7] and in [8] was inactive. For the same molecule, the molecule was called inactive in assay [9], in [10], in [12], in assay [20], in assay [13] and in assay [15]. Further, the call in assay [16], in assay [17] and in [18] was inactive. Moreover, the AC50 in [14] was 50.9 µM (active).
